# From the supplement of paper PMC10681739
# How the values were obtained:
# [1] = target: T1, ETS1 (UniProt P14921); test: ETS1 binding intensity (PBM fluorescence), ETS1 alone (arbitrary fluorescence units); higher = stronger binding; details: ETS1 concentration 1 nM; RUNX1 concentration 0 nM
# T1 sequence: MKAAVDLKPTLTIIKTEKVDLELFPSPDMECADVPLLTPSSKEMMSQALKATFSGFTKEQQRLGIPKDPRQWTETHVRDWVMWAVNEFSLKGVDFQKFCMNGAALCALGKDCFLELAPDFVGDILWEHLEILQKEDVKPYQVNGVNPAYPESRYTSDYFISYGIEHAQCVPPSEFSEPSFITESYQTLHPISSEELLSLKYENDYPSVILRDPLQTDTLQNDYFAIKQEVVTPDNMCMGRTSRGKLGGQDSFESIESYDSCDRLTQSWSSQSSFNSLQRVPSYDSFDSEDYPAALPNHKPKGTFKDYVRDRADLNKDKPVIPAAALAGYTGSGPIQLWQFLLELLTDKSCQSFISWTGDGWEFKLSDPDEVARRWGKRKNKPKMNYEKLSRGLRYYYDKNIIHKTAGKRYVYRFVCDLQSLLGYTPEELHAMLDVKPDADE
# [2] = target: RUNX1 (UniProt Q01196); test: RUNX1 binding intensity (PBM fluorescence), RUNX1 alone (arbitrary fluorescence units); higher = stronger binding; details: RUNX1 concentration 2 nM; ETS1 concentration 0 nM
# Chain of RUNX1 (Q01196 whole entry): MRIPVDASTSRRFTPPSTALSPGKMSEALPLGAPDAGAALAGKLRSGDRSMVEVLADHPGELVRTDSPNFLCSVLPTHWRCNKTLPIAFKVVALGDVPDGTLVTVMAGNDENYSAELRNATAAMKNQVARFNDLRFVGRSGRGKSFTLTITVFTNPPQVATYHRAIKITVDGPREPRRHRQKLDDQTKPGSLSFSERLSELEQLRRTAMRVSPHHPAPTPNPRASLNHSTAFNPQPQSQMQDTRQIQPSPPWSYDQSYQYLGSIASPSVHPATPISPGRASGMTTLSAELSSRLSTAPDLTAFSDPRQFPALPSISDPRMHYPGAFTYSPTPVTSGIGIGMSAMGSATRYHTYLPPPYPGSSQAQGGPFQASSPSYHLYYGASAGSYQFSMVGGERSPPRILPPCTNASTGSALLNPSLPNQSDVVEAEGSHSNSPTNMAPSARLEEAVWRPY
# Experimental: (§1)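 Cooperative gcPBM on 36-bp genomic probes with neighbouring ETS1 and RUNX1 sites. Recombinant human RUNX1 (2 nM) was incubated alone or with ETS1 (25 nM) and detected with anti-RUNX1 antibody plus Alexa488 secondary. Values are medians over 4 replicate spots; the RUNX1+ETS1 data were normalised to the RUNX1-only data. The probes sit in constant array flanks that are not printed.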
# [3] = target: RUNX1 (UniProt Q01196); test: RUNX1 binding intensity (PBM fluorescence) in presence of ETS1, normalised to RUNX1-only experiment (arbitrary fluorescence units); higher = stronger binding; details: RUNX1 concentration 2 nM; ETS1 concentration 25 nM
# Experimental: as §1
# [4] = target: T1, ETS1; test: ETS1 binding intensity (PBM fluorescence) in presence of RUNX1, normalised to ETS1-only experiment (arbitrary fluorescence units); higher = stronger binding; details: ETS1 concentration 1 nM; RUNX1 concentration 25 nM
# 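Throughout, for RUNX1 binding intensity (PBM fluorescence) in presence of ETS1, normalised to RUNX1-only experiment: Full-length recombinant human ETS1 or RUNX1 bound to double-stranded 36-bp genomic probes on microarrays, detected by protein-specific primary antibody and Alexa488 secondary, spot fluorescence as median of four replicate spots.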
# 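Throughout, for RUNX1 binding intensity (PBM fluorescence), RUNX1 alone: Full-length recombinant human RUNX1 bound to double-stranded 36-bp genomic probes on a high-density microarray, scored as Alexa488 fluorescence per spot via anti-RUNX1 antibody, median of four replicate spots.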
Sequence,ETS1 binding intensity [1],RUNX1 binding intensity [2],RUNX1 binding intensity [3],ETS1 binding intensity [4]
GATATGGCAGGAAGTAGGGCCTGGAAACCGCACGGC,3390,954,2000,–
CCGCTTCCGGCCTTCGCCCGGCTTACCCGCGTCGCA,1490,1070,2920,–
TATCTCCTATCTCCAGGAAGTGGTTAGCCCTAGGAG,3210,811,1870,–
AGGGAACAGGAAATGCAAAAAACCACAAGGGACAAG,2100,2050,15800,–
GCACTGTAGGCAGGATGTGGGCAGGGGAAACTCAGG,3720,827,2870,–
CTCTGGCAGGAAGCTCTGAGGGCTAAACCACAAAAA,1110,989,1820,–
TCACATTTTGCCGGATGTGGGTTGAGGGCATGCTGC,6680,773,8730,–
TGACTAAGACCGGAAGAAACCACAAAAACACAAAAA,2580,2700,4540,–
GTTGAGTTCCGGGGGAGGTTGAGTTCCTGCGGTCAA,397,1220,2450,–
CTGCTGCCGCGAACAGGAAACCACTACAATCAGGAG,2840,816,1100,–
AGTGCAGAGTGGACAGGATGTGGTGGAGGTGAGAGA,5690,723,1500,–
AGGTTTTGAAAGAGGAAACCACATACCCGAAAACCA,1120,1030,1160,–
TGGGCTTTGCAGGAAGCTGTGGTTCACCTACAGCCT,1160,692,866,–
GGGCAGGAAGGAAGAGGGCTCCTCCCCACAAGCTCT,437,738,862,–
GTTTGAAGGGAAGTGGGTGTTGACCTGCGGGCAACT,483,806,969,–
TGCAAAAAAACAGGAAACACCCAGCCGCAAATTATA,1740,863,1230,–
GCAGTTTCAAGAGGATGTGGTCTCTTTCACTGCCTG,1160,724,1080,–
CAGAAAGAGGAAATGATGCGAGTCCACACCGCAGGC,788,703,1170,–
TTGGCTTTGTGTTTCCGCGGTGTTGGTAGAGTCTCG,418,875,980,–
GCGCGGACAGAGAAAGGATGTGGTATAGCAGAAAGT,1500,727,884,–
CAGCCTTGCCGGAAGGCAGAGTTTGTGGTCAGACCG,1090,1330,2500,–
TTCATTTCTACCTTCCTGTGGTCTTTTTGCCTCCGA,512,1860,2320,–
GCTCCCGGATGTTCTGGGGATCTGCGGCCGCCTGGC,1300,751,1320,–

Sequence,ETS1 binding intensity [1],RUNX1 binding intensity [2],RUNX1 binding intensity [3],ETS1 binding intensity [4]
CTCCGATTGAGAACAGGAAGCCACAGGCCAATACAA,2660,831,931,–
AGCCGTCATTCAGGATGTGGTGACAGACATGGAGAC,1200,769,1320,–
GGCCCTTCTGGGGCAGGATGTGGTGCCTGCCAAAGG,4650,707,891,–
CTGACGCATTTCCGGCCTTTGCGGTTGATCGGTCAT,5220,4410,18100,–
CCAGACCCGGCGGAACTACCGTGCCCACAAGGCAGC,396,876,894,–
TGCTTAGCGGGAAGTGCTTACACCACAAAACAAGAC,678,726,1750,–
TTTCACTTCCGGCATGTTTTTCACCCACAGGGATAT,3910,1130,2750,–
CAGTGAACAGTTTCCTGTTCCTGTGGTTTTGACTTT,1230,1420,3980,–
CCCACCCGGAAATGAGCCAACAGTGGTTTCGCCCCG,1590,782,1380,–
CCTGTCCGGAAGTCCTGAGAGGGAATCGCCCGCAAA,2300,963,1690,–
AGGGACTTCCGGTGACCAGAGCACTAGCGCCGCAAA,2160,768,2070,–
CACCTCGGGGGTTTCCGGTCCGTGGTTAGCTCCTTC,2600,1030,2930,–
ACCGGCCGAGCCAACTTCCGGCCGCAGAGGCTGCCG,5830,756,1840,–
ACACCCCAGGAAGTGGCAGAGACCACAACAAGTCAG,704,874,1910,–
TGGCAGAGCACATCCTGTGCGGTTTTCAGTTTTGCT,1120,2600,5430,–
CCTCAAAACCCGGAAACGCCTTGCGGGGCAGTGTGG,3330,789,1400,–
GCACCACCGGAAGTAGGGCTCAACCACCGCTCATTT,10300,1000,1980,–
GGCCTTCATTACACAGGATGCGGTTGAAATGCATCA,4110,931,1630,–
TAAAACACCAGGAAACTCTGTGGTGAGTGGGAGGTG,787,1060,903,–
GCAGGACTTCCTGTGTTGTGCTAACCTCAAATTACA,975,859,2030,–
GACAGACCTTAGGAAGTCGCGGTTTCATCAGGGCTT,422,916,1220,–
AGCGGCTGCACAGGAAGTTGGTTTTCACAAAGGCAA,5520,658,1190,–
CCTGCGGATCACGGAAGTGGCTGCGGTCGGCGCCAT,2160,1360,4890,–

Sequence,ETS1 binding intensity [1],RUNX1 binding intensity [2],RUNX1 binding intensity [3],ETS1 binding intensity [4]
ACCCAGTAGGGGCCAGGATGTGGTGAAAAGAGAATT,1610,728,1020,–
GCGAGGAGACAACTTCCTTTTGTGGTCTGACCCTGG,638,857,1970,–
GGTCCGGAAACGATTCTGGACCTGCGGGTATATCCA,1050,776,1070,–
GCTCAAGTACCGGAAAGGCCCGCAGAAAGAAGGGCA,1400,748,1060,–
ATAGTCTCTTCCTGTGTTGCAAACCACAGGTCCACC,743,1050,2300,–
TACAGGAACTTCCTGCGCGGCTGCTGTGGTTGCGAG,794,684,1680,–
TCAGAGACTTCCGCTCAGCAGCAGCTGCGGCCAGGC,966,671,1850,–
GCCACACTTCCGGCGGGGCTGCGACCGCAGAGGGGC,1170,1140,3600,–
CTCAGGGTACCAGGATGTGGTTTAGCTTAGGGGTGG,1840,980,2310,–
TGAGTCACAGAGACAGGATGTGGTGCAGGGGGTATT,7580,718,1030,–
GAAGTGTGCTCTTCCGGTACCTGCGGTTCGTTGCGC,1770,808,2670,–
GAAGCTCCCCAAACAGGATGTGGTTAGGGAGAGGGG,8040,879,4090,–
GTTCATCCAGGAAACCCCAACCCAGTGCCGCAGTAT,538,895,1080,–
TGTGTATGAGAACGGATATAGGTGGTTTTATAAGGA,1890,756,941,–
AAACCCCAAACAGGAAGTGGTAAAGCAACCTGCATC,11200,826,7980,–
CCCAGCCCTGCTGCCGGATGTGGTGAGGCCCAGGTG,5030,768,5400,–
AGCGACAGCGGATGCTCTCTGGCCGCAACATTCTTT,880,769,1080,–
GTCGGAAGTGGCCGTGAGCCCAAGCCGCGGTCCCGG,480,678,951,–
CAAGCCAGGAAGAGGGCCCTCACCAGAAACCGCACT,407,907,1150,–
GAAAAAAATGAGCTTCCTTTAACCACAACTGTATTA,508,1350,2340,–
GAATGACAGAAGCGGAAACCACATGAAAAAGGTGTT,2010,913,1360,–
TGCTTCTGAGGAAGTGATCTGTGGTCAAAGAAAGAA,747,891,1180,–
TGGGGACCACTGTCAGGATGTGGTCACTGGAGTCAC,1020,831,1540,–

Sequence,ETS1 binding intensity [1],RUNX1 binding intensity [2],RUNX1 binding intensity [3],ETS1 binding intensity [4]
GCTGGTATGGCAGGAAGTTTCTCACCACAGTATACT,3540,780,1160,–
AGCCTACATCCTGCACTGCTTAACCACAGCCCGCCT,509,1960,5470,–
GGTGCCTGGGGAGGATGTGGGCTGACTGGGAGGGGT,870,869,974,–
GCACTCATTTCCTGTCCCCTGTGGTTTAAAGGTTTT,1990,1260,4770,–
GGTTCATTTCCTTTTCCTCCTTGTGGTATAAAAGAG,697,1210,2890,–
TGCCTCCTCGTCACAGGATGTGGTCGCTGCACCCTG,5200,788,1700,–
TCCCACTGCGACGGAAGCACAGCGGTTAAGATTGCA,821,792,910,–
GACAATGAGCGCACAGGATGTGGTTTGGCGGCAGGG,6680,854,3690,–
CTGGGCTCGCCAGGCGGAAGTGGTTGGAGACTGCGT,6330,668,1510,–
GAGCCGGAAGTGAAGGAGGGCTTGTGGGAGATGGAG,2710,713,1210,–
TTTCTGACACTCTCAGGATGTGGGTTTTCACACTGT,1190,828,1320,–
TGGGGCCCGGAAGCGCTGGCGCCTTGCGGCCAGAAG,1500,707,952,–
TGAAGCAGGCGGAAGTGCTGTGGTTTCTGGCGACTG,4090,939,2830,–
CAGTGGCAGGAAGAGGTCAGAAACCACTCGTGGTGG,718,816,1100,–
CCCGTTCTCCGGAAGTGCGCGGGTTGGAGCTGAAGC,4390,760,1600,5690
TGTCATCCCGGAAACTGATAACAAGACCGCGAGTCA,1910,807,1450,–
CTGTGACACGTGCGGAAGCTGTGGTAAGTGCATCCA,1130,840,984,–
CTGCTTCCGGCCCCGGGGTTCGCTACCCCACAATCC,1210,981,2530,–
ATGAGCTATTTCCTGCCTTGTGGTCAGAGCCAGACT,1640,1050,4330,–
CACCTCCTCTCCGGATGCGGTTTGTTCTGCTTGTAG,2580,2210,6810,–
AGTAGAGGAGGAAGTTAAATGTGGTTTTCTGGGTGG,864,857,1130,–
ACTGAAAACAGCACAGGATGTGGTCTGCCAGGTGCC,4270,752,1440,10100
AAGTTGATTTCCGGGTAGTCTGTGGTTTCCTAATCA,1040,1210,3880,–
